We go through 33 compounds from PubChem BioAssay (NCATS).

Unmarked numbers belong to inactive results. Records with an inconclusive call do not appear. Active and inactive are the calls of the source. Unless noted, the call rests on the fitted dose curve; in most records, active means well fitted curve in the direction sought with a large enough effect; inconclusive means small, poorly fitted or top-dose-only effect, or another doubt; inactive means no such curve, though single readings can be large; an effect the other way counts as inactive or inconclusive.

In test [1] the target is Glutaminase kidney isoform, mitochondrial (Homo sapiens) (UniProt O94925). As to the kind of experiment: qHTS for Inhibitors of Glutaminase (GLS): LOPAC Validation (AID 624146). Further: nearly all actives have a fitted effect of over 60% in size. Further: potency means the concentration at half of the fitted maximal effect. Summed up:
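Enzyme dispensed in phosphate buffer (45 mM, pH 8.2, 0.02% Tween-20), compounds pinned in, then 1 mM L-glutamine solution and the glutamate oxidase–HRP–Amplex Red mix added; fluorescence read immediately and again after 30 min at room temperature.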

The nature of test [2]: qHTS of Trypanosoma Brucei Inhibitors: LOPAC Validation (AID 624147). Summed up: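 Readout: single end-point luminescence (Kinase-Glo Plus, 10 min). Reaction conditions were TbPYK/substrate plus 130 uM ADP, 45 min at RT, pH 7.2 TEA buffer. No-enzyme wells served as controls, and data were normalized before concentration-response fitting.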
(qHTS replaces the single test concentration by a dilution series.)

Test [3] has as its target Glucagon-like peptide 1 receptor (Homo sapiens) (UniProt P43220). As to the kind of experiment: qHTS of GLP-1 Receptor Agonists: LOPAC Validation (AID 624148).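 Further: luminescence from a luciferase reporter switched on by cAMP; higher luminescence signal means agonism.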 Summed up:
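Agonism scored as increased luciferase luminescence driven by cAMP in HEK293 clones carrying GLP-1R. Cells settled 12 hours, received compound for 4-6 hr at 37 deg C, 5% CO2, and were read after 12 min detection reagent at RT.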

The nature of test [4]: qHTS of Nrf2 Activators: LOPAC Validation (AID 624149). The method, boiled down: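 ARE reporter activation measured in AREc32 firefly luciferase cells after 24 hr compound exposure; Steady-Glo luminescence.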
Test [5] is described as follows: HTS Assay for Allosteric Antagonists of the Human D2 Dopamine Receptor: Hit Validation in HTRF (AID 624455).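 Further: stable D1 dopamine receptor cell line scored for blocking the D1 response.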 The method, boiled down:
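Signal from an HTRF read-out in D1-expressing stable cells gave hit activity as inhibition of the D1 response.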
In general terms: Time-resolved FRET reads energy transfer from a long-lived donor to a nearby acceptor.

The target in test [6] is Voltage-gated inwardly rectifying potassium channel KCNH2 (Homo sapiens) (UniProt Q12809). As to the kind of experiment: qHTS Assay for Small Molecule Inhibitors of the Human hERG Channel Activity (AID 588834).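 Further: lower thallium flux fluorescence means stronger hERG block; nearly all actives have a fitted effect of over 50% in size.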 Further: potency means the concentration at half of the fitted maximal effect. The method, boiled down: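 Measured: FluxOR fluorescence after thallium stimulation in U2OS cells transduced with hERG by baculovirus. Compounds pre-incubated around 10 min; medium Opti-MEM with 2% FCS. AC50 from Hill equation.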

Test [7] can be described thus: S16 Schwann cell viability assay (CellTiter-Glo assay) (AID 624031).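 Further: native untransfected S16 rat Schwann cells; cellular ATP luminescence as a viability measure; series mostly up to about 58 µM; nearly all actives have a fitted effect of over 70% in size.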 Summed up:
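Parental S16 cells, 24 h compound, 37 °C. ATP-luminescence viability; DMSO = 0% activity, empty wells as reference; curves classified by fit quality and efficacy.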

The nature of test [8]: S16 Schwann cell PMP22 intronic element firefly luciferase assay (AID 624032). Further: series mostly up to about 58 µM; nearly all actives have a fitted effect of over 30% in size. Summed up: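 Luciferase reporter of PMP22 intronic-element expression in stably transfected S16 rat Schwann cells, read by ONE-Glo luminescence after 24 h compound exposure at 37 C. Activity scaled between DMSO (0%) and positive-control PTC124; concentration-effect curves quality-classified.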
The target in test [9] is Luciferin 4-monooxygenase (Photinus pyralis) (UniProt P08659). As to the kind of experiment: Biochemical firefly luciferase enzyme assay for NPC (AID 624030).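 Further: purified P. pyralis luciferase at 10 nM with luciferin and ATP substrate; series mostly up to about 59 µM; nearly all actives have a fitted effect of over 70% in size.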 Summed up: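 Direct inhibition of firefly luciferase enzyme (10 nM final, 50 mM Tris Acetate) assessed by luminescence within 5 minutes. Percent activity scaled between DMSO and PTC124 positive control, with concentration-effect curves classified by fit quality and response.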

The nature of test [10]: S16 Schwann cell PMP22 intronic element beta-lactamase assay (AID 624044; calls by dose curve; further: nearly all actives have a fitted effect of over 15% in size). Summed up:
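Rat S16 Schwann cells with beta-Lac driven by a PMP22 intronic element, compound-treated 24 h at 37 °C. LiveBLAzer FRET B/G read: 460 nm normalized to potassium clavulanate vs DMSO; 535 nm FRET as viability; concentration-effect curves classified.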

Sequence of Glutaminase kidney isoform, mitochondrial (Homo sapiens) (O94925 whole entry, looked up, canonical isoform): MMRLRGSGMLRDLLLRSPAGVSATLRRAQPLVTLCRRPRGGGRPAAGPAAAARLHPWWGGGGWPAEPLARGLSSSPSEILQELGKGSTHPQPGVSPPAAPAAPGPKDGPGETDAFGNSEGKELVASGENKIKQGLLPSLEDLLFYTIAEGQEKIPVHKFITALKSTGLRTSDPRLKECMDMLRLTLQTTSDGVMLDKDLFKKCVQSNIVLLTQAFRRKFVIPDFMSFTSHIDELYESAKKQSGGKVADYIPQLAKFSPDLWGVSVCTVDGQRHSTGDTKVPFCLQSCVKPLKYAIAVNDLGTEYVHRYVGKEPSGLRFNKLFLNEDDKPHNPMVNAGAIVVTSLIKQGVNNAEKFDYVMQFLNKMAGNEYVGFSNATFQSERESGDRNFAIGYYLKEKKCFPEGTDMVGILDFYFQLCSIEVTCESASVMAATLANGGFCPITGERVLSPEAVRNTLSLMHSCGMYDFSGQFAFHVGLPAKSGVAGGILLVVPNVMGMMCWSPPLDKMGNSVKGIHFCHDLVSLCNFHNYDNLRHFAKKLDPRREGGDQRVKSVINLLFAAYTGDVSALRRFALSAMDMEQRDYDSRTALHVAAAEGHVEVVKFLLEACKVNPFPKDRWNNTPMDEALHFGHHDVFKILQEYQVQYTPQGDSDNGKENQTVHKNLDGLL
Sequence of Voltage-gated inwardly rectifying potassium channel KCNH2 (Homo sapiens) (Q12809 whole entry, looked up): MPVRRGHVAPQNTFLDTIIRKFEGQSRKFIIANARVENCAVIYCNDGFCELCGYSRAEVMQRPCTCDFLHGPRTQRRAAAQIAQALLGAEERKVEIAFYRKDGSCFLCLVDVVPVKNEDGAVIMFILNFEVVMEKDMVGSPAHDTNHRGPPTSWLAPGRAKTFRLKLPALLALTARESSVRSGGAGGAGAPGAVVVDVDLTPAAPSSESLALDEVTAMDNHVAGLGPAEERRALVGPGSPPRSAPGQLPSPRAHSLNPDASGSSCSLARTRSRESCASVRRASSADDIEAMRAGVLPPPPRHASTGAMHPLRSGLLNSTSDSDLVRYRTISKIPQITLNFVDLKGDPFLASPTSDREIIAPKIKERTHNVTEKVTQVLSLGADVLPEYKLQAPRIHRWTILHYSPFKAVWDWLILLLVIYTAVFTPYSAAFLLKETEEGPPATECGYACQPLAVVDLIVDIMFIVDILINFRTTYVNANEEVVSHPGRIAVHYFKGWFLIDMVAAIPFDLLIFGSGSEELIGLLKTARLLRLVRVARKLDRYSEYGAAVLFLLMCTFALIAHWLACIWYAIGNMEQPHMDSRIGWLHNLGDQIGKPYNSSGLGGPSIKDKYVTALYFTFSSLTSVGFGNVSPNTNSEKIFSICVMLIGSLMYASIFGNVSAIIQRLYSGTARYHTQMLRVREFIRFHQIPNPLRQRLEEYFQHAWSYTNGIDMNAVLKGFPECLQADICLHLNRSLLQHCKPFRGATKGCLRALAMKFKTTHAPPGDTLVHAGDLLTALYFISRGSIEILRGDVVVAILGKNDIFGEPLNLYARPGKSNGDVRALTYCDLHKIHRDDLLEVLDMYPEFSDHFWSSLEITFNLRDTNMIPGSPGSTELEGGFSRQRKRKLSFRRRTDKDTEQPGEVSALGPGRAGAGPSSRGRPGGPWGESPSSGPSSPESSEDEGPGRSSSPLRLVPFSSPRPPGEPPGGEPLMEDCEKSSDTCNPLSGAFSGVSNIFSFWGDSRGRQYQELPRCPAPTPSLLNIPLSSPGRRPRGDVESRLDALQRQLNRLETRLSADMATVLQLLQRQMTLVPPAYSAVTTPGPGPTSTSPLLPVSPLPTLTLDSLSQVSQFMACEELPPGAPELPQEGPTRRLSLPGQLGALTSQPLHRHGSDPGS
Sequence of Glucagon-like peptide 1 receptor (Homo sapiens) (P43220 whole entry, looked up): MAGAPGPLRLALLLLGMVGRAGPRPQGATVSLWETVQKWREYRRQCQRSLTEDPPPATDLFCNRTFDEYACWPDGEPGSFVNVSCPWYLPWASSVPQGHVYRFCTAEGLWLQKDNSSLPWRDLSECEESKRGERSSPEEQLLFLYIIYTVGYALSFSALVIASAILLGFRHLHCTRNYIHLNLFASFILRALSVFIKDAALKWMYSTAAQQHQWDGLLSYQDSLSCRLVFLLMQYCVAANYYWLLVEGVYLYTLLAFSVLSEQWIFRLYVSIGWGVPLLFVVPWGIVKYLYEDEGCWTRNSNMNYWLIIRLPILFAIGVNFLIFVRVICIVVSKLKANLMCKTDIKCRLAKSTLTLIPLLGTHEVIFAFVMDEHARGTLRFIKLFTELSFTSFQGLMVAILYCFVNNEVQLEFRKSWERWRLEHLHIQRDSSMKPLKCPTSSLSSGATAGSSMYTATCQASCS
Sequence of Luciferin 4-monooxygenase (Photinus pyralis) (P08659 whole entry, looked up): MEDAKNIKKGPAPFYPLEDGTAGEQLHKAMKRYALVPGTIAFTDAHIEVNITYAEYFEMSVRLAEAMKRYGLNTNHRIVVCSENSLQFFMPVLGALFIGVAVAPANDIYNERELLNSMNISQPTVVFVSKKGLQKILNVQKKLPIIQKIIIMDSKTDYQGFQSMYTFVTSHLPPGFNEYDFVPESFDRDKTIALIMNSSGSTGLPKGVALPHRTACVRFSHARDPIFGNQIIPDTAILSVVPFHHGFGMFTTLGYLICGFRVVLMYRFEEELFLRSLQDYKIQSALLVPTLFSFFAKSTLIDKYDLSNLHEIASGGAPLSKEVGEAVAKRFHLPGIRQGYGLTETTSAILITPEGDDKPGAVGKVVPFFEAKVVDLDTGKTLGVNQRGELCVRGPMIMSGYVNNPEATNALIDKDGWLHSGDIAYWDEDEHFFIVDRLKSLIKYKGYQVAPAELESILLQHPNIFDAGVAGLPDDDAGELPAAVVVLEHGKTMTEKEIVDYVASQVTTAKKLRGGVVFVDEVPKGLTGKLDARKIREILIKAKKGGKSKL

With `CCC1(O)CC2CN(CCc3c([nH]c4ccccc34)[C@@](C(=O)OC)(c3cc4c(cc3OC)N(C)C3[C@]45CCN4CC=C[C@@](CC)([C@@H](OC(C)=O)[C@]3(O)C(=O)OC)[C@H]45)C2)C1` (some centres undefined), in test [1], the Potency is 8.91 µM (active). The Potency result in test [2], in test [3], in test [4] and in [5] was “inactive” throughout.
On to `CSc1nc(N)c2ncn([C@@H]3O[C@H](COP(=O)(O)OP(=O)(O)O)C(O)[C@H]3O)c2n1` (some centres undefined), for which the Potency entry in test [1], in [2], in [3] and in test [4] was “inactive” each time.
For the compound `O=C1Nc2ccc(I)cc2/C1=C/c1cc(Br)c(O)c(Br)c1`, the Potency result in test [1], in [2], in test [3], in test [4] and in test [5] was “inactive” in each case.
As to `O=C(O)Cc1ccc(O)c(O)c1`, the Potency result in test [6], in test [3], in [4] and in [5] was “inactive” in each case.
In the case of `N[C@H](C(=O)O)[C@H](O)C(=O)O`, the Potency entry in [6], in test [2], in test [4] and in test [5] was “inactive” each time.
Regarding `c1ccc(C(NCCNC(c2ccccc2)c2ccccc2)c2ccccc2)cc1`, the Potency result in test [1], in test [2], in test [3], in test [4] and in test [5] was “inactive” each time.
As for `OC[C@H]1O[C@H](n2cnc3c(N[C@H]4CCC[C@@H]4O)ncnc32)[C@H](O)[C@@H]1O`, the Potency entry in [1], in test [2], in test [3], in test [4] and in [5] was “inactive” each time.
In the case of `O=C(O)/C(=C/c1c(C(=O)O)[nH]c2cc(Cl)cc(Cl)c12)c1ccccc1`, the Potency entry in test [6], in [2], in test [4] and in test [5] was “inactive” each time.
`CC(N)=O`: the Potency result in test [6], in test [2], in [3], in test [4] and in [5] was “inactive” each time.
As for `CC(C)NC[C@H](O)COc1ccc(CC(N)=O)cc1`, the compound was called inactive in [7] and in test [8]. Besides, the Potency result in test [1], in [3] and in [4] was “inactive” in each case.
As to `O=C(O)C1CN(CCCP(=O)(O)O)CCN1` (centres undefined), the Potency entry in [6], in test [2], in test [4] and in test [5] was “inactive” in each case.
Regarding `CCCCCCCCCCCCCCCCCCOC[C@H](COP(=O)([O-])OCC[N+](C)(C)C)OC`, the compound was called inactive in test [9], in test [7], in test [8] and in [10]. Moreover, the Potency entry in test [1], in test [2], in test [3], in test [4] and in test [5] was “inactive” in each case.
Regarding `NC[C@@H]1O[C@H](c2ccccc2)Cc2c1ccc(O)c2O`, the Potency result in [1], in [2], in [3] and in test [4] was “inactive” throughout.
In the case of `N[C@H](C(=O)O)[C@H](Cc1ccccc1)C(=O)O`, the Potency entry in [1], in test [2], in test [3] and in test [4] was “inactive” in each case.
As to `C=CCNc1ncnc2ccc(Br)cc12`, the Potency entry in [1], in test [2], in [3], in [4] and in test [5] was “inactive” in each case.
As to `CC[C@H](NC(=O)c1c(C)c(-c2ccccc2)nc2ccccc12)c1ccccc1`, the Potency result in [1], in [2], in test [3], in [4] and in test [5] was “inactive” in each case.
In the case of `OC1(c2ccc(Cl)cc2)CCN(Cc2c[nH]c3ccccc23)CC1`, the Potency entry in [1], in test [2], in test [3], in test [4] and in [5] was “inactive” in each case.
As for `CCCn1c(=O)c(C)cn2nc(N)nc12`, the Potency result in test [1], in test [2], in [3], in test [4] and in test [5] was “inactive” throughout.
As for `Cc1ccc2c(c1)C(N1CCN(C)CC1)=Nc1cccnc1N2`, the Potency entry in test [6], in [3], in [4] and in test [5] was “inactive” in each case.
`C=CCN1CCc2c(cc(O)c(O)c2Br)[C@@H](c2ccccc2)C1`: the Potency in test [6] was 7.08 µM (active). In addition, the Potency result in [2] and in test [4] was “inactive” each time.
With `Cc1nc2c(OCc3ccccc3)cccn2c1CC#N`, the Potency entry in test [6], in test [2] and in [5] was “inactive” each time.
In the case of `CN(C)CCCc1cc(C(=O)Nc2ccc(-c3ccncc3)cc2)ccc1O`, the Potency entry in test [1], in [2] and in test [4] was “inactive” each time.
Turning to `C=C1C[C@@]23CC[C@H]4[C@@](C)(CCC[C@@]4(C)C(=O)OC4OC(CO)C(O)C(O)C4O)[C@@H]2CC[C@]1(OC1OC(CO)C(O)C(O)C1OC1OC(CO)C(O)C(O)C1O)C3` (some centres undefined), the Potency entry in test [1], in test [2], in test [3], in test [4] and in [5] was “inactive” in each case.
For the compound `NC(=O)CNCCC(c1ccccc1)c1ccccc1`, the Potency result in test [1], in [2], in [3], in [4] and in test [5] was “inactive” each time.
As to `CN(CC[C@@H](Oc1ccc(C(F)(F)F)cc1)c1ccccc1)CC(=O)O`, the Potency result in test [1], in [2], in test [3], in test [4] and in [5] was “inactive” in each case.
Turning to `CCCOC(=O)c1c(-c2ccccc2)nc(CC)c(C(=O)SCC)c1CCC`, the Potency result in test [1], in [2], in test [3], in test [4] and in test [5] was “inactive” in each case.
Consider `Nc1nc2c(cnn2CCc2ccccc2)c2nc(-c3ccco3)nn12`, for which the Potency entry in test [1], in test [2], in test [3] and in test [5] was “inactive” in each case.
As to `N=S(=O)(O)Cc1noc2ccccc12`, the Potency result in test [1], in test [2], in test [3], in test [4] and in test [5] was “inactive” in each case.
Turning to `CC(/C=C/c1cccc(Oc2ccc(F)cc2)c1)N(O)C(N)=O` (centres undefined), the Potency in test [1] is 1.78 µM (active). The Potency entry in [2], in [3], in test [4] and in test [5] was “inactive” throughout.
Consider `CC(=O)N[C@@H](Cc1c[nH]c2ccccc12)C(=O)OCc1cc(C(F)(F)F)cc(C(F)(F)F)c1`, for which the Potency entry in test [1], in [2], in test [3], in [4] and in test [5] was “inactive” each time.
In the case of `Cc1nc2n(c(=O)c1CCN1CCC(c3noc4cc(F)ccc34)CC1)CCCC2O` (centres undefined), the Potency result in test [1], in [2], in test [3], in test [4] and in test [5] was “inactive” in each case.
For the compound `CC(C)[C@@H]1CC[C@@H](C)C[C@@H]1P(=O)(c1ccccc1)c1ccccc1`, the Potency result in test [1], in test [2], in test [3], in test [4] and in test [5] was “inactive” each time.
On to `O=c1cc(-c2ccccc2F)[nH]c2cc3c(cc12)OCO3`, for which the Potency entry in test [1], in test [2], in test [3], in test [4] and in test [5] was “inactive” each time.
